DT40 TDP1 no CPT – qHTS for Inhibitors of human tyrosyl-DNA phosphodiesterase 1 (TDP1): qHTS in cells in absence of CPT. DT40 Tdp1-/- hTDP1 cells, no CPT, ATP luminescence, 48 h. Potency, µM (doses to about 46.2 µM), for the others: top-dose activity change, negative = growth inhibition, usual class: inhibitors. 420,000 tested, 15% active. AID 686978, 2013; note: potency is the fitted concentration of half-maximal effect; nearly all actives have a fitted effect of over 55% in size
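DT40 Tdp1-/-;hTDP1 cells, no CPT (DMSO vehicle only), 400 cells/well; compounds pin-transferred; ≥48 hr, 37 °C; CellTiter-Glo 30 min RT dark, luminescence read.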
IL-1B inflam inh – qHTS for Inhibitors of Inflammasome Signaling: IL-1-beta AlphaLISA Primary Screen; activity change, % at 57.5 µM; THP-1 LPS/ATP IL-1B secretion, AlphaLISA, 16 h; hits give low values; 360,000 tested, 4.7% active; in the data active = activity change below about -50%; inconclusive = mostly about -30% to -49%
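Secreted IL-1B measured by AlphaLISA bead assay after 16 h compound exposure of THP-1 cells; compounds (final up to 57.5 uM) added 1 h before LPS (250 ng/mL) and ATP (1.25 mM) stimulation; lower signal means less secretion.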
DT40 TDP1 CPT – qHTS for Inhibitors of human tyrosyl-DNA phosphodiesterase 1 (TDP1): qHTS in cells in presence of CPT | chicken DT40 Tdp1-/-;hTDP1 cells + 20 nM CPT, ATP luminescence, 48 h | Potency, µM (highest dose often 46.2 µM), without a hit: at the top dose activity change, negative = growth inhibition, usual class: inhibitors | 420,000 tested, 12% active | AID 686979, 2013; note: potency is the fitted concentration of half-maximal effect; nearly all actives have a fitted effect of over 55% in size
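Chicken DT40 Tdp1-/- cells complemented with human TDP1, 400 cells/well, exposed to compounds plus 20 nM camptothecin for at least 48 h at 37 C; viability read as ATP content by CellTiter-Glo luminescence.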
HT1080 IDH1KD tx – qHTS for induction of synthetic lethality in tumor cells producing 2HG: qHTS for the HT-1080-IDH1KD cell line. Potency, µM (highest dose often 46.1 µM), inactives show at the highest dose activity, negative = toxicity, usual class: cytotoxic. AID 686971, 2013. HT-1080 IDH1 knockdown viability, ATP luminescence, 48 h. 360,000 tested, 2% active;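 note: potency is the fitted concentration of half-maximal effect; 0% = DMSO wells and -100% = cell-free medium wells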
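IDH1KD HT-1080 cells, 750/well, RPMI + 5% FBS; compound pinned after 2 h settling; 48 h, 37 °C; CellTiter-Glo luminescence; % activity normalised to DMSO and no-cell wells; curves fitted, classed by r2 and efficacy.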
HT1080-NT tox – qHTS for induction of synthetic lethality in tumor cells producing 2HG: qHTS for the HT-1080-NT fibrosarcoma cell line. 360,000 tested, 1.6% active. HT-1080-NT fibrosarcoma viability, CellTiter-Glo ATP luminescence, 48 h. Potency, µM (highest dose often 46.1 µM), for the others: top-dose activity, negative = less viability, hits mostly cytotoxic;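 note: NT is the 2HG producing partner of a matched IDH1 knockdown line; potency is the fitted concentration of half-maximal effect; 0% = DMSO-treated cells and -100% = media-only wells without cells; nearly all actives have a fitted effect of over 55% in size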
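750 cells/well, RPMI + 5% FBS; 2 h settle, compound pin-transfer, 48 h at 37 degrees C. CellTiter-Glo 10 min RT, luminescence. Normalized to DMSO and media-only wells.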
12-LOX inh – Primary qHTS assay for inhibitors of human arachidonate 12S-lipoxygenase (ALOX12): Round 2; purified 12hLO, xylenol orange hydroperoxide absorbance; 580,000 tested, 1.1% active; Polyunsaturated fatty acid lipoxygenase ALOX12 (Homo sapiens), P18054; AID 1671190, 2021; Potency, µM (titrated, usually from 108 µM), without a hit: at the highest dose activity change, negative = inhibition, usual class: inhibitors; note: potency is the fitted concentration of half-maximal effect
Target sequence (P18054 whole entry, looked up): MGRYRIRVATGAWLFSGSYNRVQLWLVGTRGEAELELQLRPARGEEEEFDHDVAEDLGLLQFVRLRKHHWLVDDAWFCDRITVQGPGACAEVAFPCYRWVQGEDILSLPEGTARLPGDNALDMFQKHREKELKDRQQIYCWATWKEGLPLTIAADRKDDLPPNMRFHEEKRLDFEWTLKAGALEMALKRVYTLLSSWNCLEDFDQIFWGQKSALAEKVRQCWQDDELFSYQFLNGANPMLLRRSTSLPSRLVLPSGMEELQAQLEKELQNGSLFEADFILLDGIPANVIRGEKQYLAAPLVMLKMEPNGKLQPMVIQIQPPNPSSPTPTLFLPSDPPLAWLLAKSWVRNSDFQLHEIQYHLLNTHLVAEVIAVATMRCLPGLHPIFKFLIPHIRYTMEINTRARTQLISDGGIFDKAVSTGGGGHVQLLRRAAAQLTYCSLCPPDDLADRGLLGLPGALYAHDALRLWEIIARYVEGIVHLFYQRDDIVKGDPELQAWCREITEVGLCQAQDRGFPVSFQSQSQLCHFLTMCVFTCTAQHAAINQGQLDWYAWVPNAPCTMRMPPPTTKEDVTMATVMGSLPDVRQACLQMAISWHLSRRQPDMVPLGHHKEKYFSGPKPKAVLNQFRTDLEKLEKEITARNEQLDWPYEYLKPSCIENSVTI
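Purified human 12hLO at 150 nM in 25 mM Hepes, 0.01% Triton X-100, pH 7.0, preincubated 15 min at room temperature with compound. Reaction started with 40 uM arachidonic acid, 30 min at room temperature. Hydroperoxide measured by Fe-xylenol orange, 573/405 nm absorbance ratio.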
* marks the source's active call; other numbers are inactive results; u = inconclusive; x = no result shown; ! = not active in a repeat; [ ] = dose if it differs, or a comment. This excerpt belongs to a sample that is enriched for hits. Unless noted, calls come from the whole dose curve; as a rule, active = well fitted curve in the direction sought with a large enough effect; inconclusive = small, poorly fitted or top-dose-only effect, or another doubt; inactive = no such curve, though single readings can be large; an effect the other way counts as inactive or inconclusive. Unless noted, % is set by controls: 0 for no effect and ±100 for the full control effect.

SMILES	DT40 TDP1 no CPT	IL-1B inflam inh	DT40 TDP1 CPT	HT1080 IDH1KD tx	HT1080-NT tox	12-LOX inh
N#CC(C(=O)NCc1ccccc1)c1nc2ccccc2nc1N1CCN(CCc2ccccc2)CC1 (stereo not drawn)	x	x	x	x	x	-6.3%
CCN1CCN(c2nc(-c3ccccc3)nc3ccccc23)CC1	29.1µM*	-64.6*	u	-13.6%	-12.8%	-12.7%
CCN1CCC(NC(=O)C2CC(C)=C(C)CC2C(=O)O)CC1 (stereo not drawn)	x	x	x	x	x	-26.7%
COc1ccc2c(c1)c(CC(=O)OC(C)C(=O)N(C)C)c(C)n2C(=O)c1ccc(Cl)cc1 (stereo not drawn)	14.6µM*	8.3	20.6µM*	-1.9%	-4.2%	-5.6%
COc1ccc2c(c1)CCc1c(C(=O)NCc3ccc(Cl)cc3)noc1-2	-12.4%	30.5	0.3%	12.8%	19.7%	2.0%
CCc1ccc(S(=O)(=O)c2c(C(=O)c3ccc(C)c(C)c3)cnc3ccccc23)cc1	13µM*	x	u	x	x	4.2%
COc1ccc(-c2cn[nH]c2-c2ccc(OCCN3CCCCC3)cc2O)cc1	x	x	x	x	x	-17.7%
COc1ccccc1NS(=O)(=O)c1cc(NC(=O)c2sccc2C)ccc1N1CCOCC1	u	-15.9	20.6µM*	-27.6%	-21.9%	0.0%
c1ccc(Nc2nc(-c3cccc4ccccc34)cs2)cc1	x	x	x	x	x	-23.2%
CC(=O)N1CCCc2ccc(NC(=O)c3ccc(OC(C)C)cc3)cc21	16.4µM*	x	u	x	x	-5.0%
COc1ccccc1CNC(=O)CSc1nnc(C)c2c(C)n(-c3ccccc3)nc12	23.1µM*	x	20.6µM*	x	x	-24.7%
CCN(CC)CCCNc1nc2cc(OC)c(OC)cc2c2nc(-c3ccccc3)nn12	5.17µM*	-88.1*	20.6µM*	u	18.4µM*	x
Cn1ncc2c(N3CCC(Cc4ccccc4)CC3)ncnc21	16.4µM*	17.0	u	u	-25.0%	-1.9%
Cc1nc2ccccc2c(C)c1CC(=O)NC(C)(C)C	x	x	x	x	x	-6.4%
CCn1c(=O)cc(SCC(=O)NCc2ccc(C)o2)c2ccccc21	13µM*	37.9	14.6µM*	u	-29.0%	3.2%
COc1ccc2[nH]c(=O)c(CN(C)C(=O)c3ccccc3F)cc2c1	x	x	x	x	x	12.2%
N#CCCN(Cc1ccccc1)C(CCc1ccccc1)C(=O)NC1CCCCC1 (stereo not drawn)	u	-7.8	u	u	u	0.0%
CC(NC(=O)NCCNc1ncccn1)c1ccccn1 (stereo not drawn)	x	x	x	x	x	-11.5%
COc1ccc(C2(C(=O)N3CCC([C@H]4[C@@H](OC)C(=O)N4C(C)C)CC3)CC2)cc1	x	x	x	x	x	65.1%
CCOC(=O)C#CC(CCc1ccccc1)OS(N)(=O)=O (stereo not drawn)	u	-69.9*	u	-2.8%	-1.4%	-18.7%
Cc1cc(C)n(-c2nc3ccccc3nc2N2CCN(C(=O)c3ccccc3F)CC2)n1	x	x	x	x	x	-4.7%
Cc1ccc(S(=O)(=O)N2CCN(Cc3coc(-c4cccs4)n3)CC2)cc1	x	x	x	x	x	-19.8%
O=C(Nc1ccc(F)cc1F)c1cc(-c2ccco2)nc2ccccc12	16.4µM*	1.2	u	-5.1%	-5.9%	10µM*!
C[S+](=O)([O-])CCn1ncc2cc(OCC3CCN(CCC(F)(F)F)CC3)ccc21	x	x	x	x	x	-2.0%[176 µM]
CN(C)CCNC(=O)c1cccc(-c2cnc3c(NC=O)cc(-c4ccc(C(=O)N5CCOCC5)cc4)cn23)c1	11.8%	-5.1	-1.2%	0.6%	16.8%	11.2%
SMILES	DT40 TDP1 no CPT	IL-1B inflam inh	DT40 TDP1 CPT	HT1080 IDH1KD tx	HT1080-NT tox	12-LOX inh
Nc1ccc(N2CCOCC2)c(S(=O)(=O)Nc2cc(Cl)ccc2Cl)c1	1.3%	38.0	-2.3%	-21.7%	-21.9%	0.0%
COc1ccc2c(c1)c(CC(=O)Nc1ccc(C)cc1)c(C)n2C(=O)c1ccc(Cl)cc1	20.6µM*	21.6	u	-16.5%	-12.3%	-4.0%
N=c1n(Cc2ccccc2)c2ccccc2n1CC(O)c1ccccc1 (stereo not drawn)	20.6µM*	u	10.3µM*	u	u	-19.5%
CCOc1ccc2[nH]c3c(NCCCOC)ncnc3c2c1	u	-54.0*	u	-1.9%	0.4%	0.0%
CC1(C)CC2CC(C)(CN2C(=O)c2ccccc2)C1 (stereo not drawn)	-23.4%	25.3	16.4µM*	1.0%	1.8%	-5.8%
Cc1cccc(Nc2nc(C)c(C(=O)N(C)C)s2)c1	x	x	x	x	x	11.2%
O=Cc1cccn1-c1ccc(F)cc1F	x	x	x	x	x	-20.3%
CCCCNc1cc(C)nc(NCc2ccccc2)n1	5.8µM*	-98.2*	9.2µM*	23.1µM*	25.9µM*	x
CCc1ccc(CNC(=O)c2cc3cc(C)ccc3[nH]2)cc1	x	x	x	x	x	35.5µM*
CC(C)(C)C1CCc2c(sc(NC(=O)CCC(=O)O)c2C(=O)Nc2ccccc2C(F)(F)F)C1 (stereo not drawn)	20.6µM*	x	16.4µM*	x	x	-1.0%
CN(C)C(=O)COc1ccccc1-c1nc(-c2ccccc2)no1	x	x	x	x	x	35.9%
O=C1NC(c2ccccc2)Nc2sc3c(c21)CCN(Cc1ccccc1)C3 (stereo not drawn)	x	x	x	x	x	70.4%
CCCCS(=O)(=O)c1nc(-c2ccc(Br)cc2)cc(-c2ccccc2)c1C#N	2.59µM*	x	3.66µM*	x	x	-10.4%
Cc1ccc(NC(=S)NCc2ccc(Cl)cc2)c(C)c1	u	-10.0	u	-3.0%	-6.8%	35.5µM*
COc1ccc(-c2csc(Nc3ccccc3)[n+]2Cc2ccccc2)cc1	14.6µM*	-26.9	u	-8.6%	-14.0%	-16.4%

Screening data (PubChem)
